Source: PubChem BioAssay (NCATS)
Records with an inconclusive call do not appear. The source made the active and inactive calls. Calls follow the shape of the dose curve; as a rule, active = well fitted curve in the direction sought with a large enough effect; inconclusive = small, poorly fitted or top-dose-only effect, or another doubt; inactive = no such curve, though single readings can be large; an effect the other way counts as inactive or inconclusive.

Assays:
[1] = molecular target: Glutathione peroxidase 1 (Homo sapiens) (UniProt P07203); experiment: Primary qHTS Assay for Inhibitors of Recombinant Selenoprotein Glutathione Peroxidase 1 (GPX1) (AID 1845191); also: nearly all actives have a fitted effect of over 65% in size; as to activity, negative = inhibition: % is scaled to controls: 0 for no effect and ±100 for the full control effect
Sequence of Glutathione peroxidase 1 (Homo sapiens) (P07203 whole entry, looked up): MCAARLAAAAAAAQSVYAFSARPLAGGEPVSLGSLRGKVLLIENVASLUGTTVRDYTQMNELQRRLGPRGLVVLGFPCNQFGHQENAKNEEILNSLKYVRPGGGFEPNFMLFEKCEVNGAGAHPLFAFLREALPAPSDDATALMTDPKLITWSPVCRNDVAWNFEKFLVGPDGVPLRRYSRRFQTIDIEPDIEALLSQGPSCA
How it was run: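 GR-coupled assay: compounds preincubated 30 min at room temperature with GPX1, then reaction started with CHP; final 10 nM GPX1, 1 mM GSH, 0.5 mM CHP, 0.5 mM NADPH, 100 nM GR, 0.01% BSA, pH 7.5 Tris buffer. NADPH fluorescence (340/450 nm) read at 0 and 15 min.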

[2] = molecular target: Phospholipid hydroperoxide glutathione peroxidase GPX4 (Homo sapiens) (UniProt P36969); experiment: Primary qHTS Assay for Inhibitors of Recombinant Selenoprotein Glutathione Peroxidase 4 (GPX4) (AID 1845192); also: nearly all actives have a fitted effect of over 65% in size; as to activity change, negative = inhibition: series mostly up to about 50 µM; % is scaled to controls: 0 for no effect and ±100 for the full control effect
Sequence of Phospholipid hydroperoxide glutathione peroxidase GPX4 (Homo sapiens) (P36969 whole entry, looked up): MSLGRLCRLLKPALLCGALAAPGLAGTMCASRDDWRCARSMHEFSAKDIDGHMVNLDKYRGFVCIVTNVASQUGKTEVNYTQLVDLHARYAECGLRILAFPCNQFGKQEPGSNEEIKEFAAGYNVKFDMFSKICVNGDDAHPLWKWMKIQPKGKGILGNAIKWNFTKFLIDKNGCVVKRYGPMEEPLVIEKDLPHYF
How it was run: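 GR-coupled assay: recombinant GPX4 preincubated 30 min with compound at room temperature; final 200 nM GPX4, 1 mM GSH, 0.5 mM cumene hydroperoxide, 0.5 mM NADPH, 100 nM GR, 0.01% BSA, pH 7.5 Tris. NADPH fluorescence (340/450 nm) read at 0 and 15 min.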

[3] = molecular target: Luciferin 4-monooxygenase (Photinus pyralis) (UniProt P08659); experiment: Primary firefly luciferase (FLuc) qHTS assay for identification of artifact compounds. (AID 1845220); also: nearly all actives have a fitted effect of over 60% in size;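 as to activity change, negative = inhibition: series mostly up to about 54 µM; plate controls were DMSO vehicle for no effect and no enzyme for full effect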
How it was run: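 Titrated compounds were incubated 15 min at RT, protected from light, with luciferin and ATP at 10 uM; reaction started with 10 nM FLuc, luminescence imaged at 5 min, and concentration-response fitted by Hill equation.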

[4] = Primary fluorescence-based thiol-reactive (MSTI) qHTS assay for identification of artifact compounds. (AID 1845221); also: nearly all actives have a fitted effect of over 65% in size; also: potency is read from the fitted curve at half-maximal effect;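 as to activity change, negative = thiol reactive: series mostly up to about 54 µM; thiol-reactive compounds lower the probe fluorescence signal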
How it was run: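 MSTI probe at 4 uM final in 2% DMSO/PBS pH 7.4; compounds, 1 h at room temperature in dark. Fluorescence Ex/Em 525/598 nm, normalised to Acetyl-MSTI and MSTI, fitted to 4-parameter Hill.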

[5] = system: Nanoluciferase (engineered Oplophorus gracilirostris luciferase); experiment: Primary Nanoluciferase (NLuc) qHTS assay for identification of artifact compounds. (AID 1845222);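 also: NLuc secreted into diluted conditioned medium of S16 cells; series mostly up to about 54 µM; 0% = DMSO and -100% = no enzyme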
How it was run: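 qHTS format, against NLuc in S16 cell-conditioned medium. Nano-Glo substrate 1:100 was added after 15 min at room temperature. Luminescence was taken after a further 5 min.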

[6] = Primary redox qHTS assay for identification of artifact compounds. (AID 1845223);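 also: 0% = DMSO and 100% = reference compound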
How it was run: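 Amplex Red (25 uM) and HRP (250 mU/mL) in HBSS, with compounds for 15 min, then 250 uM DTT for 30 min, room temperature, dark. Fluorescence 525/598 nm read; normalized to DMSO and 10 uM DA3003; Hill fit.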

COc1ccc2[nH]c3c(-c4cccc5ccccc45)nccc3c2c1
inactive: Potency [1] | Potency [2] | Potency [3] | Potency [4] | Potency [5] | Potency [6]

N[C@@]1(C(=O)O)CC[C@H]2[C@H](C(=O)O)[C@H]21
inactive: Potency [1] | Potency [2] | Potency [3] | Potency [4] | Potency [5] | Potency [6]

CC(=O)c1c(O)cc(O[C@@H]2O[C@H](CO)[C@@H](O)[C@H](O)[C@H]2O)cc1O
active: Potency [4] 4.14 µM
inactive: Potency [1] | Potency [2] | Potency [3] | Potency [5] | Potency [6]

CC(C)=C/C=C\[C@H](C)[C@H]1CC[C@]2(C)C[C@@H]3C(C)=CC(=O)C3/C(CO)=C\C[C@@H]12 (some centres not stated)
inactive: Potency [1] | Potency [2] | Potency [3] | Potency [4] | Potency [5] | Potency [6]

C=C1CC23CC1CCC2C12OC(=O)C(C)(CCC1O)C2C3C(=O)O (configuration not stated)
inactive: Potency [1] | Potency [2] | Potency [3] | Potency [4] | Potency [5] | Potency [6]

Cc1cccc(C)c1OCc1cc(C(=O)N2CCC(c3ccncc3)CC2)no1
inactive: Potency [1] | Potency [2] | Potency [3] | Potency [4] | Potency [5] | Potency [6]

C=C(C(=O)O)C1CC2=C(C)CCCC2(C)C[C@@H]1O (some centres not stated)
inactive: Potency [1] | Potency [2] | Potency [3] | Potency [4] | Potency [5] | Potency [6]

C=C1C(=O)OC2C1C(O)CC1(C)C(O)CCC(C=O)C21 (configuration not stated)
inactive: Potency [1] | Potency [2] | Potency [3] | Potency [4] | Potency [5] | Potency [6]

C[C@@H]1CN(Cc2ncccn2)C[C@H]1c1nc2c(cnn2C2CCOCC2)c(=O)[nH]1
inactive: Potency [1] | Potency [2] | Potency [3] | Potency [4] | Potency [5] | Potency [6]

O=C(Nc1ccn[nH]1)c1c(F)cccc1F
inactive: Potency [1] | Potency [2] | Potency [3] | Potency [4] | Potency [5] | Potency [6]

CC1OC(OC2C(C)OC(OC3C(O)C(CO)OC(O[C@H]4CC[C@@]5(C)C(CC[C@]6(C)C5CC=C5C7[C@@H](C)[C@H](C)CC[C@]7(C(=O)O)CC[C@]56C(=O)O)C4(C)C)C3O)C(O)C2O)C(O)C(O)C1O (some centres not stated)
inactive: Potency [1] | Potency [2] | activity change, negative = inhibition [3] 1.66% [at 11.6 µM] | activity change, negative = thiol reactive [4] 65.9% [at 11.5 µM] | activity, negative = inhibition [5] -3.75% [at 11.6 µM] | redox activity (% of DA3003) [6] -18.3% [at 11.5 µM]

COc1cc2ncnc(Nc3ccc(F)c(Cl)c3)c2cc1NC(=O)/C=C/CN1CCCCC1
inactive: Potency [1] | Potency [2] | Potency [3] | Potency [4] | Potency [5] | Potency [6]

COC1CC(OC2CCC3(C)C(=CCC4C3C(OC(C)=O)C(OC(=O)/C=C/c3ccccc3)C3(C)C(C(C)O)CCC43O)C2)OC(C)C1OC1CC(OC)C(OC2OC(C)C(OC3OC(CO)C(O)C(O)C3O)C(OC)C2O)C(C)O1 (configuration not stated)
inactive: outcome [1] inactive [at 9.52 µM] | activity change, negative = inhibition [2] 0.674% [at 9.73 µM] | activity change, negative = inhibition [3] 0.278% [at 11.6 µM] | activity change, negative = thiol reactive [4] 40.8% [at 11.5 µM] | activity, negative = inhibition [5] 3.09% [at 11.6 µM] | redox activity (% of DA3003) [6] -2.26% [at 11.5 µM]

CN(C)C/C=C/C(=O)Nc1cccc(C(=O)Nc2ccc(Nc3nccc(-c4cccnc4)n3)cc2)c1
inactive: Potency [1] | Potency [2] | Potency [3] | Potency [4] | Potency [5] | Potency [6]

CCCCCCOc1cc2c(cc1N(C)c1ncc(C(=O)O)cn1)C(C)(C)CCC2(C)C
inactive: Potency [1] | Potency [2] | Potency [3] | Potency [4] | Potency [5] | Potency [6]

C[C@@H]1C(=O)O[C@H]2[C@H](O)C34[C@H]5C[C@@H](C(C)(C)C)C36[C@@H](OC(=O)[C@@H]6O)O[C@@]4(C(=O)O5)[C@@]12O (some centres not stated)
inactive: Potency [1] | Potency [2] | Potency [3] | Potency [4] | Potency [5] | Potency [6]

CC1(C)CC2=C3C=CC4C5(C)CCC(O)C(C)(C)C5CCC4(C)C3(C)CCC2(C)C(O)C1 (configuration not stated)
active: Potency [4] 11.6 µM
inactive: Potency [1] | Potency [2] | Potency [3] | Potency [5] | Potency [6]

CC(=O)O[C@H]1[C@H](O[C@H]2[C@@H]3C=CO[C@@H](O[C@@H]4O[C@H](CO)[C@@H](O)[C@H](O)[C@H]4O)[C@@H]3[C@@]3(CO)O[C@@H]23)O[C@@H](C)[C@H](OC(=O)/C=C/c2ccccc2)[C@H]1OC(=O)/C=C/c1ccccc1
inactive: Potency [1] | Potency [2] | outcome [3] inactive [at 11.6 µM] | activity change, negative = thiol reactive [4] 2.44% [at 11.5 µM] | activity, negative = inhibition [5] 2.49% [at 11.6 µM] | redox activity (% of DA3003) [6] 5.63% [at 11.5 µM]

COc1ccccc1NC(=O)OCC1CCN(C(=O)OC(C)(C)C)CC1
inactive: Potency [1] | Potency [2] | Potency [3] | Potency [4] | Potency [5] | Potency [6]

CC1=CC(=O)C2(OC3OC(C)C(O)C(OC(=O)/C=C/c4ccccc4)C3O)C=COC(OC3OC(CO)C(O)C(O)C3O)C12 (configuration not stated)
active: Potency [4] 1.41 µM
inactive: Potency [1] | Potency [2] | Potency [3] | Potency [5] | Potency [6]

O=c1[nH]ccc2cc(OC3CCNCC3)ccc12
inactive: Potency [1] | Potency [2] | Potency [3] | Potency [4] | Potency [5] | Potency [6]

Nc1ncnc2c([C@@H]3N[C@H](CO)[C@@H](O)[C@H]3O)c[nH]c12
inactive: Potency [1] | Potency [2] | Potency [3] | Potency [4] | Potency [5] | Potency [6]
